# Screens: PubChem BioAssay, several laboratories
# Shown are actives, neighbours in structure and some others; about 4.2% of the full set was active somewhere.
# tim23-1 inh: inhibits growth of tim23-1 mutant yeast. S. cerevisiae tim23-1 growth, BacTiter-Glo luminescence, 24 h. inhibition, % at 20 µM. AID 463212. actives 1.3% (n = 330,000);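 active means growth inhibition of the mutant yeast at or above 50%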;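 further: temperature-sensitive mutant grown at 25 °C; plate controls were DMSO-treated mutant yeast for no effect and medium wells lacking yeast for full effect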
# NALP1 yeast inh: NALP1 inhibition | S. cerevisiae NALP1/ASC/caspase-1 growth, X-gal OD620, 72 h | inhibition, % at 10 µM | actives 0.61% (n = 280,000) | AID 2071; in the data active means inhibition mostly above about 24%, no sharp cut-off; inactive means mostly below about 32%
# V-ATPase pH: yeast V-ATPase proton transport regulation by pHLuorin; actives 0.37% (n = 350,000); S. cerevisiae, pHLuorin cytosolic pH fluorescence; response, % at 10 µM; AID 504577; in the data active means response mostly above about 7.3%, no sharp cut-off; inactive means mostly below about 5.4%; further: actives read high
# NALP3 yeast inh: NALP3 inhibition in yeast | Yeast reconstituted NLRP3/ASC/caspase-1, beta-gal luminescence, 24 h | inhibition, % at 10 µM | actives 0.39% (n = 330,000) | AID 2825;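 active means inhibition of 50% or more; inactive means inhibition below 50%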;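 further: plate controls were induced DMSO wells for no effect and uninduced yeast grown without galactose for full effect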
# tim10-1 inh: inhibits growth of tim10-1 mutant yeast; S. cerevisiae tim10-1 ts strain growth, BacTiter-Glo, 24 h; inhibition, % at 20 µM; actives 2.2% (n = 330,000); AID 463190;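 active means inhibition of at least 40%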;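 further: mutant grown at 25 °C; 0% = DMSO wells with yeast and 100% = wells holding no yeast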
# TIM10 inh: growth inhibitors of TIM10 yeast strain | actives 1.4% (n = 330,000) | AID 463195 | inhibition, % at 10 µM | S. cerevisiae TIM10 strain growth, BacTiter-Glo luminescence, 24 h;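 active means inhibition of 40% or more at the single tested concentration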;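 further: wild-type TIM10 isogenic control strain grown at permissive 25 °C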
# tim23-1 confirm: confirmation of tim23-1 mutant yeast growth inhibitors. shares compounds with tim23-1 inh. S. cerevisiae tim23-1 growth, BacTiter-Glo luminescence, 24 h. inhibition, % at 20 µM. actives 83% (n = 4,400). AID 463218;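 active means inhibition above about 39% in either of two replicate wells at 20 µM, limit read from the data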;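 further: temperature-sensitive tim23-1 mutant grown at 25 °C; 0% = DMSO wells with yeast and 100% = medium wells without yeast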
# * marks the source's active call; other numbers are inactive results; / = no result given.
SMILES,tim23-1 inh,NALP1 yeast inh,V-ATPase pH,NALP3 yeast inh,tim10-1 inh,TIM10 inh,tim23-1 confirm
Cc1ccc(OCC(O)Cn2c(=N)n(CCN3CCCCC3)c3ccccc32)cc1 (configuration not stated),10,8,-2,-1,-5,-22,/
CN(C)c1ccc(/C=C(\C#N)C(=O)NCc2ccco2)cc1,11,13,/,0,4,15,/
CCOC(=O)C1(Cc2ccccc2)CCN(Cc2cccn2-c2nccs2)CC1,19,-7,0,8,10,-3,/
COc1ccc(S(=O)(=O)N2CCCCCC2)cc1C(=O)Nc1cc(C)ccn1,33,/,2,9,8,14,/
O=C(Oc1ccc(Cl)c2cccnc12)c1ccco1,52*,-10,0,18,27,23,46*
COc1ccccc1NC(=O)c1ccc(NC(=O)C2CC2C)cc1 (configuration not stated),52*,/,-1,6,31,34,48*
COc1ccc(-c2nnc3n2C(C)(C)Cc2cc(OC)c(OC)cc2-3)cc1,/,18,/,/,/,/,/
C[C@@H]1C[C@@H]2OC(=O)[C@]3(C)[C@H]2[C@@H](OC3(C)O)[C@]2(C)C(=O)CC[C@H]12 (some centres not stated),3,-10,/,2,1,-1,/
Cc1ccc(-c2nnc(NC3CCCC3)s2)cc1,53*,11,3,47,17,15,42*
O=Cc1cc2cc3c(cc2nc1Cl)OCCO3,73*,21,/,2,15,13,52*
CCN(CC)c1ccc2c(C)c(-c3ccc(N)cc3)c(=O)oc2c1,55*,-1,11,14,24,38,67*
O=C(N/N=C/c1coc2ccc(Cl)cc2c1=O)c1ccncc1,66*,-5,6,14,8,-12,56*
COc1cc2oc(=O)cc(-c3ccc(-c4ccc(O)cc4)cc3)c2c(OC)c1OC,56*,/,0,/,28,1,35
COc1ccc(C=O)cc1COc1ccc(F)cc1F,2,5,3,11,15,5,/
C=CCn1c(=O)c2ccccc2n2c(SCC(N)=O)nnc12,13,17,3,24,2,0,/
CCN1C(=O)S/C(=C/c2ccc(Oc3ccc([N+](=O)[O-])cn3)c(OC)c2)C1=O,2,8,0,5,10,-11,/
Cc1cc(C(=O)Nc2ccc(F)cc2)c2ccccc2n1,-3,18,0,-14,-10,-3,/
Cc1sc(NC(=S)NC(=O)c2cccs2)nc1-c1ccc(C(C)C)cc1,7,35,6,4,7,5,/
C/C(=N\N(c1ccccc1)c1ccccc1)c1ccc(N)cc1,29,/,2,10,17,27,/
CCOC(=O)c1c(C)oc2c1c(C(c1ccccc1)N1CCOCC1)c(O)c1ccccc12 (configuration not stated),66*,4,2,8,39,39,43*
COc1cc(C)nc(N(Cc2ccccc2)S(=O)(=O)c2ccccc2)n1,36,-7,4,5,25,2,/
COc1ccccc1[C@H]1C(c2cccc(Cl)c2)=NN(c2ccccc2)[C@@H]1CO,56*,/,2,/,20,12,40*
Cc1nn(-c2ccccc2)c(OC(=O)c2cccs2)c1S(=O)(=O)c1ccccc1,58*,36,4,3,29,31,51*
COc1ccc2ccccc2c1/C=N\NC(=O)c1ccc(C)s1,51*,4,1,28,9,21,38
COc1ccc(NC(=O)C2CCN(S(=O)(=O)c3c(C)noc3C)CC2)cc1OC,-8,24,-6,15,-18,3,/
SMILES,tim23-1 inh,NALP1 yeast inh,V-ATPase pH,NALP3 yeast inh,tim10-1 inh,TIM10 inh,tim23-1 confirm
COc1cc(CNCCN2CCOCC2)ccc1OCc1ccccc1Cl,10,22,-3,6,1,9,/
Cc1cc([N+](=O)[O-])ccc1NC(=S)NC(=O)Cc1ccccc1,50*,12,-4,37,35,30,27
CSC1=N/C(=C\c2ccccc2F)C(=O)S1,52*,8,-2,7,21,12,51*
CCn1c(SCC(=O)Nc2ccc(N(C)C)cc2)nnc1C1CC1,14,-8,1,17,3,-1,/
O=C(/C=C/c1ccccc1Cl)OCC(=O)c1ccc[nH]1,53*,/,-1,5,7,11,45*
COC(=O)C1=C(C(=O)OC)C(c2cc(Cl)ccc2O)c2sc(=O)[nH]c2S1 (configuration not stated),62*,5,-2,6,34,33,58*
C=CCNC(=O)c1ccc2c3n(nc2c1)-c1ccc(Cl)cc1CO3,59*,/,-2,16,30,23,50*
CCOC(=O)Cc1csc(N/N=C\c2cccc(Br)c2)n1,13,17,6,-2,23,28,/
O=C(NCCc1ccccc1)c1cccc2c1C(=O)N(C1CCCCC1)C2,51*,26,0,12,26,24,39
COc1ccc(-c2noc(CCC(=O)Nc3nc4ccccc4s3)n2)cc1,12,17,/,17,6,8,/
NC(=O)NOCc1ccc(Cl)cc1Cl,2,31,-1,4,-6,-5,/
O=C1c2ccccc2NC(c2ccc(-c3ccc(C(F)(F)F)cc3)o2)N1O (configuration not stated),65*,/,-4,4,-14,8,59*
CCn1c(COc2ccc(Cl)c(C)c2)nnc1SCC(=O)N1CCCC1,11,12,0,6,15,15,/
COc1cc(SC)ccc1C(=O)Nc1ccc2c(c1)CCC2,51*,6,2,19,30,5,39*
O=C(NC1CCCC1)C(c1ccco1)N(C(=O)c1ccco1)c1ccccc1 (configuration not stated),26,11,9,-1,20,8,/
Cc1cccc(NC(=S)NNc2cccc(Cl)c2)c1,52*,-35,0,12,23,24,55*
COc1ccccc1NC(=S)NC(=O)CC(C)C,51*,15,0,23,28,25,27
CCOC(=O)C1=CN(Cc2cccc(F)c2)S(=O)(=O)N(C)C1c1cccc(OC)c1 (configuration not stated),52*,/,-3,/,22,6,32
O=C(Nc1oc2ccc(Cl)cc2c(=O)c1-c1ccc(F)cc1)c1ccco1,53*,6,1,3,29,18,46*
c1cncc(-c2nnc3sc(C4CCCCC4)nn23)c1,6,-17,-5,-23,10,10,/
CC1CC(C)CN(C(=O)c2ccc3c(c2NCCO)C(=O)c2ccccc2C3=O)C1 (configuration not stated),51*,-9,0,4,39,34,53*
